Source: PubChem BioAssay (National Center for Advancing Translational Sciences (NCATS))
Hits are enriched below; roughly 10% of the tested compounds scored in any of these assays.
G9a block: blocks human histone lysine methyltransferase G9a. Q96KQ7. G9a H3K9 monomethylation, AlphaScreen, 2 h. Potency, µM (doses to about 102 µM), actives largely listed as inhibitors. 350,000 tested, 8.8% active. AID 504332; further: nearly all actives have a fitted effect of over 75% in size
Target sequence (Q96KQ7 913-1193 limits assumed): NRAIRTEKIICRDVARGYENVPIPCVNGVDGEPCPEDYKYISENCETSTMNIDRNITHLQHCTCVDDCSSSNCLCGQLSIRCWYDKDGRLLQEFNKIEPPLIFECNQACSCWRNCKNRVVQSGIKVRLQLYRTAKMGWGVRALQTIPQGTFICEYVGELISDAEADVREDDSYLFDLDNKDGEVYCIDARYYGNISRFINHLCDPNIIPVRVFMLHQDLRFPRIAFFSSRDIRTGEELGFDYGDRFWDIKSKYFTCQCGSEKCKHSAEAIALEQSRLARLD
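AlphaScreen detection with an anti-monomethyl H3K9 antibody quantified product after a 2 h room-temperature reaction containing 500 nM biotinylated H3K9 peptide, 20 µM SAM and 20 nM enzyme, which had been preincubated 15 min with compound.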
HP1b chromo inh: blocks HP1-beta chromodomain binding to methylated histone tails | Potency, µM (series often up to 114 µM), usual class: inhibitors | 390,000 tested, 0.56% active | AlphaScreen HP1-beta / biotin-H3K9me3 peptide binding | P83916; further: nearly all actives have a fitted effect of over 70% in size
Target sequence (P83916 whole entry, looked up): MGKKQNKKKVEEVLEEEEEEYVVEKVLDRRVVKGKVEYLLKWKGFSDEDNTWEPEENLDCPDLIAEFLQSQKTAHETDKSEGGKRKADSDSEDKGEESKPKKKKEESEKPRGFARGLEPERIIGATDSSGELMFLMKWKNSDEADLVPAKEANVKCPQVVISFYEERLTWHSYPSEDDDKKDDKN
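Compound inhibition of the preformed complex between 50 nM HP1-beta and 50 nM biotinylated H3K9me3 peptide was read by AlphaScreen. Buffer was PBS pH 7.4 with 0.01% Tween-20. Incubations ran 30 min at room temperature, with 10 ug/mL donor/acceptor beads.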
CtBP-E1A inh: CtBP/E1A binding inhibition | AlphaScreen GST-E1A/His-CtBP binding, 1536-well; stronger effect = lower value | activity change, % (concentration not given with the values) | 340,000 tested, 0.49% active | AID 651724; in the data active means activity change below about -65%; inconclusive means mostly about -30% to -63%
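Protein mix (5X: 125 nM each GST-E1A, His-CtBP) was incubated with pinned compound 2 h at 37 deg C in dark, in 50 mM Tris pH 8.0 buffer with 300 mM NaCl. Glutathione donor and nickel acceptor beads followed; AlphaScreen signal read after 1 h.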
Six1-Eya2 blk: inhibitors of human Six1/Eya2 interaction | Q15475+O00167 | AlphaScreen GST-Six1/His-Eya2 binding, biochemical; stronger effect = lower value | activity change, % (no concentration beside the values) | 360,000 tested, 0.56% active; in the data active means activity change below about -65%; inconclusive means mostly about -30% to -63%
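GST-Six1 + His-Eya2 (5X stock: 250/500 nM); Tris pH 8.0, 300 mM NaCl, 0.05% BSA, 0.02% Tween 20; GSH donor/Ni acceptor beads; 1 h 37 °C dark; AlphaScreen readout.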
JMJD2A Tudor: JMJD2A Tudor domain (human) inhibition | O75164 | AlphaScreen JMJD2A-Tudor / H3K4me3 peptide binding | Potency, µM (top dose mostly 114 µM), most hits filed as inhibitors | 390,000 tested, 4.4% active | AID 504339; further: nearly all actives have a fitted effect of over 50% in size
BAZ2B block: inhibitors of human BAZ2B bromodomain; Q9UIF8; 360,000 tested, 4.4% active; Potency, µM (top dose mostly 114 µM), most hits filed as inhibitors; AlphaScreen BAZ2B-H3K14Ac peptide displacement; AID 504333; further: nearly all actives have a fitted effect of over 60% in size
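BAZ2B 50 nM plus b-H3(5-23)K14Ac 50 nM, PBS pH 7.4/0.01% Tween-20, 30 min RT; compound added (max 110 uM), 30 min RT; streptavidin donor/Ni-chelate acceptor beads 10 ug/mL final, 20 min dark; AlphaScreen read.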
Large screens that a line does not name were inactive. Unless noted, the call rests on the fitted dose curve; in most records, active means well fitted inhibition curve with a large enough effect; inconclusive means small, poorly fitted or top-dose-only effect; inactive means no such curve, though single readings can be large or run the other way.

COc1cc(OC)cc(C(=O)NC2CCSC2=O)c1 (stereo not given)	none (no result: BAZ2B block)
O=C(NNC(=O)C12CC3CC(CC(C3)C1)C2)c1cnccn1	G9a block 3.2µM
CCOc1ccc(CN2CCNC(=O)C2CC(=O)N(C)CC2CCOCC2)cc1 (stereo not given)	G9a block inconclusive
COc1cc2[nH]c(=S)n(CC3CCCO3)c(=O)c2cc1OC (stereo not given)	G9a block inconclusive, JMJD2A Tudor 79.4µM
COC(=O)c1cccc(Nc2nc(-c3cccnc3)nc3ccccc23)c1	none
Cc1cc(OCCn2ccnc2)ccc1C(C)C	G9a block 14µM, HP1b chromo inh 50µM, JMJD2A Tudor 3.2µM, BAZ2B block 45µM
COCCCn1c2nc3ccccc3nc2c2c(=O)n(Cc3ccc(Cl)cc3)cnc21	none
O=C1C2CC=C(Cl)CC2C(=O)N1CC1Cc2ccccc2CO1 (stereo not given)	G9a block 50µM
CCOc1ccc(S(=O)(=O)NCCSCc2ccco2)cc1	BAZ2B block inconclusive
CCN(CC(=O)NC1CCS(=O)(=O)C1)C(=O)/C=C/c1cccs1 (stereo not given)	none (no result: CtBP-E1A inh)
CC(=O)/C(=N/Nc1ccc([N+](=O)[O-])cc1)N1CCCc2ccccc21	G9a block 22.4µM, HP1b chromo inh inconclusive, JMJD2A Tudor inconclusive, BAZ2B block inconclusive
CC(C)CC(=O)NC(=S)Nc1cc(C(F)(F)F)ccc1N1CCOCC1	G9a block 79µM
O=[N+]([O-])c1ccc(N2CCCCC2)c(-c2nn[nH]n2)c1	G9a block 45µM, BAZ2B block inconclusive
CSc1ccc(CN2CCN(S(=O)(=O)Cc3ccccc3)CC2)cc1	G9a block 89µM, HP1b chromo inh inconclusive, JMJD2A Tudor 5µM
c1ccc(-c2cnc(CSc3ncnc4sccc34)o2)cc1	G9a block 14.1µM
CO/N=C/c1ccc(Oc2ccc(C)cc2)c([N+](=O)[O-])c1	JMJD2A Tudor 12.6µM
Cc1ccccc1NS(=O)(=O)c1cc2c(cc1C)N(C)CCO2	BAZ2B block inconclusive
COc1cc(/C=C2\C(=N)N3N=C(C)SC3=NC2=O)cc(OC)c1OCCOc1ccccc1C	none (no result: CtBP-E1A inh)
Nc1ccc(S(=O)(=O)N2CCCC2C(=O)O)cc1 (stereo not given)	none (no result: CtBP-E1A inh)
Oc1c(Br)cc(/C=N/n2c(-c3ccccc3)n[nH]c2=S)cc1Br	G9a block 1.26µM, JMJD2A Tudor 3.16µM, BAZ2B block inconclusive
CC(=O)NN1C(=O)/C(=C/c2ccc(C(C)C)cc2)SC1=S	HP1b chromo inh inconclusive, BAZ2B block 44.7µM
COc1ccccc1CCC(=O)Nc1cc(S(=O)(=O)N2CCCCC2)ccc1N1CCN(C)CC1	JMJD2A Tudor inconclusive, BAZ2B block inconclusive
CCc1cccc(NC(=O)Cn2c3[n+](c4ccc(C(F)(F)F)cc42)CCCCC3)c1	G9a block 5.6µM
O=S(=O)(Nc1ccc(F)cc1F)c1ccc(Br)s1	none (no result: CtBP-E1A inh, Six1-Eya2 blk)
O=c1cc(-c2ccccc2)n2c(SCc3ccc(F)cc3)nnc2[nH]1	G9a block inconclusive (no result: CtBP-E1A inh, Six1-Eya2 blk)
CCN1C(=NCCc2c[nH]c3ccccc23)N[C@@H](c2ccccc2)C(C(=O)OC)=C1C	none (no result: HP1b chromo inh, CtBP-E1A inh, Six1-Eya2 blk, JMJD2A Tudor)
Cc1ccc2nc3sc(C(=O)NCc4ccco4)c(N)c3cc2c1	G9a block 1.6µM
Cc1nn2c(C)c(C(=O)NC(C)c3ccccc3)cnc2c1-c1ccc(F)cc1 (stereo not given)	none (no result: CtBP-E1A inh, Six1-Eya2 blk)
CC1(C)C(Cl)C(=O)C(C(=O)c2ccccc2)C(=O)C1Cl (stereo not given)	none (no result: G9a block)
Cc1ccc(CN2CCN(/N=C/c3ccc(O)c(O)c3)CC2)cc1	HP1b chromo inh 20µM, JMJD2A Tudor 22µM, BAZ2B block 50µM (no result: G9a block)
CCn1c2ccccc2c2cc(NC(=O)COC(=O)c3ccc(O)cc3)ccc21	G9a block inconclusive
O=C(CNc1ccc2ccccc2c1)N/N=C/c1ccc(OC(=O)/C=C/c2ccco2)cc1	G9a block inconclusive, CtBP-E1A inh -66.6, Six1-Eya2 blk inconclusive
CCN(CC)CCN1C(=O)c2oc3ccccc3c(=O)c2C1c1cccc(Br)c1 (stereo not given)	G9a block 50µM
